Compound activity as filed in PubChem BioAssay.
Abeta rescue = restores growth of yeast expressing A-beta42 peptide; yeast expressing A-beta42, growth rescue, OD600, 48 h; response scale: 0% DMSO, 100% iron-clioquinol control; Potency, µM (series often up to 46.1 µM), hits mostly activators; 410,000 compounds, 0.063% hits; further: nearly all actives have a fitted effect of over 55% in size
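Yeast A-beta toxicity model in growth medium with pinned compounds, 48 h at 30 C; growth read as absorbance at 600 nm. Normalized to FeCl3/clioquinol equimolar mix (positive) and DMSO (negative).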
aSyn yeast inh = inhibitors of alpha-synuclein toxicity in yeast; Yeast expressing alpha-synuclein, growth rescue, BacTiter-Glo, 24 h; Potency, µM (doses to about 46.1 µM), hits mostly activators; 370,000 compounds, 0.14% hits; AID 652106; further: nearly all actives have a fitted effect of over 65% in size
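Screening used galactose-induced yeast with toxic alpha-synuclein levels, exposed to compound for 24 hr at 30 deg C. Cell growth, read with BacTiter-Glo luminescence, gave the measured signal.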
FUS suppressor = FUS proteinopathy suppression in yeast; S. cerevisiae FUS-expressing, growth rescue, OD600, 24 h; 390,000 compounds, 0.24% hits; Potency, µM (doses to about 76.6 µM), hits mostly activators; AID 1347120; further: nearly all actives have a fitted effect of over 55% in size
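Read-out: OD at 600 nm after 24hr at 30C, reporting rescue of FUS-induced yeast toxicity. Cells at OD 0.005 in galactose (2%) minimal medium; compounds tested in a dilution series; CP55940 titration from 92uM final as control.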
TDP-43 yeast inh = TDP-43 toxicity inhibition in yeast. 410,000 compounds, 1.8% hits. AID 652104. TDP-43 expressing yeast growth rescue, BacTiter-Glo, 24 h. Potency, µM (highest dose often 46.1 µM), most hits filed as activators; further: nearly all actives have a fitted effect of over 50% in size
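Cell-based yeast growth screen: TDP-43 expression induced in galactose, inoculum OD600=0.02 after raffinose pregrowth to mid-log. Read-out BacTiter-Glo luminescence at 24 hr, 30 deg C; inhibition of toxicity seen as signal increase.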
Of the large screens only hits and unclear results are named; the others gave an inactive call; ! = a repeat was not active. Hits are enriched below; roughly 2.1% of the tested compounds scored in any of these assays. The call rests on the fitted dose curve; in most records, active means well fitted curve in the direction sought with a large enough effect; inconclusive means small, poorly fitted or top-dose-only effect, or another doubt; inactive means no such curve, though single readings can be large; an effect the other way counts as inactive or inconclusive.

COc1ccc(CCNc2ccc(C(=O)O)cc2[N+](=O)[O-])cc1OC	none
CCc1ccc(NC(=O)Cn2c(=O)c3cccn3c3ccccc32)cc1	none
CNc1ccc(C=C2C=CC=C2)cc1	none (no result: Abeta rescue, FUS suppressor, TDP-43 yeast inh)
Cc1cccc(-c2nc3ccccc3c3nncn23)c1	TDP-43 yeast inh 18µM
Cc1ccc(-c2csc(-c3ccncc3)n2)cc1	TDP-43 yeast inh inconclusive
Cc1cccc(Nc2n[nH]c(=S)s2)c1C	none
O=C(O)CN1C(=O)/C(=C\c2cccc(OCc3ccc(Cl)cc3)c2)SC1=S	Abeta rescue inconclusive, TDP-43 yeast inh inconclusive
O=C(Nc1ccccc1)C1C(c2ccccc2)C1(Cl)Cl (centres undefined)	TDP-43 yeast inh inconclusive
COc1ccc(CNC(=O)c2ccc(-c3nc(CSc4ccccc4)c(C)o3)cc2)cc1	none (no result: aSyn yeast inh)
Cc1cc(Nc2ccccc2)n(-c2nc3ccccc3[nH]2)n1	TDP-43 yeast inh 16µM
O=C(N/N=C/c1ccncc1)c1ccccc1	none
O=C(Nc1cccc2c1[nH]c1ccccc12)C(F)(F)F	TDP-43 yeast inh 14µM
Cc1cc(N(C)Cc2ccccc2)n2nc(-c3ccc(C(C)(C)C)cc3)nc2n1	FUS suppressor inconclusive, TDP-43 yeast inh 16µM (no result: aSyn yeast inh)
O=C(Nc1ccccc1Cl)O/N=C/c1ccncc1	none
Cc1cccc(NC(=O)C2(C)Cc3ccccc3C(=O)O2)c1 (centres undefined)	aSyn yeast inh inconclusive
CCCCCc1ccc(-c2cn(CCc3c[nH]c4ccccc34)nn2)cc1	none
CNS(=O)(=O)c1cc(NC(C)=O)c(C)cc1C	none
Cc1noc(C)c1-c1ccc(C(=O)NCCc2ccccc2)c2occc12	FUS suppressor inconclusive, TDP-43 yeast inh 32µM
COc1ccc(/C=N/NC(=O)c2cccnc2)cc1CSc1nc2ccccc2s1	TDP-43 yeast inh 13µM (no result: FUS suppressor)
O=C(Cc1ccc(S(=O)(=O)N2CCOCC2)s1)Nc1nc2c(s1)CCCC2	FUS suppressor 8.91µM
CN(Cc1ccccc1)S(=O)(=O)c1cccc(C(=O)OCc2ccccc2)c1	none (no result: Abeta rescue, aSyn yeast inh, TDP-43 yeast inh)
Cc1cccc(N2CCN(C(=O)C(C)n3nc(C)n4c(cc5occc54)c3=O)CC2)c1C (centres undefined)	TDP-43 yeast inh 22.4µM!
O=C(NC(=S)NCc1ccccc1)c1cccc(Cl)c1	TDP-43 yeast inh 15.8µM
Cc1[nH]n(-c2ccccc2)c(=O)c1/C=N/NC(=O)c1ccccc1F	Abeta rescue 10µM, TDP-43 yeast inh inconclusive
O=C(c1ccc(COc2ccccc2)o1)N1CCN(S(=O)(=O)c2ccccc2Cl)CC1	TDP-43 yeast inh 16µM
CSC[C@H]1CN(CCc2ccccc2)C(=O)[C@@H]1CC(=O)Nc1ccccc1	none
Nc1nc2c(s1)CCc1c-2cnn1-c1ccccc1	aSyn yeast inh 11µM
O=C(O)CN1C(=O)/C(=C\c2cccc(OCc3ccc(F)cc3)c2)SC1=S	Abeta rescue 5.01µM
CCc1nc(Nc2cc(OC)ccc2OC)c2oc3ccccc3c2n1	none
Cc1cc(N2CCN(c3ccccc3)CC2)nc(-c2ccccc2O)n1	TDP-43 yeast inh 17.8µM
Cc1nn(-c2ccccc2)c(OC(=O)c2cccs2)c1S(=O)(=O)c1ccc([N+](=O)[O-])cc1	FUS suppressor 40µM
CC(C)(C)C1CCc2sc(C(=O)NNC(=O)CCl)cc2C1 (centres undefined)	TDP-43 yeast inh 13µM
C#CCSc1nccc(-c2nn(-c3ccc(C)cc3)ccc2=O)n1	FUS suppressor 35µM
Cc1cc(NC(c2cccnc2)c2ccc3cccnc3c2O)no1 (centres undefined)	none
COc1cccc(C(C)(O)c2nc(-c3ccc(C)c(C)c3)cs2)c1 (centres undefined)	TDP-43 yeast inh 14µM
COC(=O)CNC(c1ccccc1)c1cc(Br)ccc1NC(=O)CCN1CCOCC1 (centres undefined)	FUS suppressor inconclusive, TDP-43 yeast inh inconclusive
Cc1ccc(S(=O)(=O)n2nccc2-c2c(-c3ccccc3)noc2C)cc1	none
COc1ccc(NS(=O)(=O)c2cc(NC(=O)CCNC(C)=O)ccc2N2CCCCC2)cc1	FUS suppressor 31.6µM
O=C(NC(=S)N1CCN(c2ccc(Cl)cc2[N+](=O)[O-])CC1)c1ccco1	TDP-43 yeast inh 13µM
COc1cc(NC(=O)c2ccc3c(c2)OCCO3)ccc1NC(=O)c1cccs1	TDP-43 yeast inh 13µM
Cc1ccc(CC2(C)C(=O)Nc3c(Cl)cccc32)cc1 (centres undefined)	aSyn yeast inh 6.3µM
COc1ccc(NS(=O)(=O)c2cccc(C(=O)NNC(=O)CNC(=O)c3cccc(C)c3)c2)cc1	none
CCN(C(=O)[C@@H]1CCCN1C(=O)c1cccs1)c1nc2cc(Cl)ccc2s1	TDP-43 yeast inh 12.6µM
